{"source": "PubChem BioAssay AID1346428", "about": "(National Center for Advancing Translational Sciences (NCATS), 2018)", "note": "About 1,200 (2.5%) of roughly 48,000 compounds were called active. Another 2% or so got no clear call; they are omitted. Many of the other results were omitted from the sample, so actives are more common in it than they were. A number with no mark means an inactive call.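 How the source made its calls: active means activation of at least 60% and not above a set upper limit (about 1 call in 100 departs from these limits); inconclusive means activation of 40% to 60%, or above that upper limit; inactive means activation under 40%.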"}
{"biological_target": "Probable G-protein coupled receptor 32 (Homo sapiens) (UniProt O75388)", "sequence (O75388 whole entry, looked up)": "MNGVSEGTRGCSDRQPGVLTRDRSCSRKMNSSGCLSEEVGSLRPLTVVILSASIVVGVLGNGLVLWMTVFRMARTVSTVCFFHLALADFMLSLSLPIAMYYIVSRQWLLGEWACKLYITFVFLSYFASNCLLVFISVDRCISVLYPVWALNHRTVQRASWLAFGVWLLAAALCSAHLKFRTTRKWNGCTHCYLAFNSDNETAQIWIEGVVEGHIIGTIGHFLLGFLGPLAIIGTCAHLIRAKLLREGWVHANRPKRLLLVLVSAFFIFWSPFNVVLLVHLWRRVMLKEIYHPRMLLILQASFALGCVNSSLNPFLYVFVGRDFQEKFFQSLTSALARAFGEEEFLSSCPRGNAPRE", "assay": "qHTS for Agonists of Human Resolvin D1 Receptor DRV1", "details": "CHO-K1 GPR32 beta-arrestin PathHunter luminescence, 90 min; at 76.9 µM; active compounds read high; zero percent set by DMSO-only wells", "excerpt": "Endogenous resolution of inflammation is known to be transduced through various GPCRs and their natural mediators of lipid nature. Resolvin D1 (RvD1) is one of the active players in resolution of acute inflammation through regulation of anti-inflammatory pathways; it is known to enhance phagocytosis of human macrophages, limits neutrophils infiltration, etc. […] The search for GPR32-activating small molecules with anti-inflammatory effects similar to its natural omega-3 derivative ligand in order to use them as research tools for further studies of inflammation and its resolution was the goal of this screening project. For primary screening assay, we used CHO-K1 GPR32 beta-arrestin cell line (DiscoveRx, #93-0321C2A) and the PathHunter(R) beta-Arrestin Assay (DiscoveRx) which measures recruitment of beta-arrestin to the GPR32 and generates chemiluminescent signal. These engineered cells stably transfected with GPR32 co-express GPR32-fused small 42-amino acid fragment of beta-Gal called ProLinktrade mark, and […] -tagged beta-Arrestin fusion protein. When GPR32 is activated by a ligand, it stimulates binding of beta -Arrestin to ProLink-tagged GPR32, and two parts of beta-Gal complement forming a functional enzyme. Upon substrate (PathHunter(R) Detection reagent) addition, beta-Gal hydrolyzes it and generates a chemiluminescent signal.\nThe cells were thawed and plated in thawing media containing F-12 HAM (Invitrogen, #11765-054), 10% FBS (Invitrogen, #10082), 1x Glutamine, and 1x Pen/Strep onto the 175-mm flask for 24 hours. Then, thawing media was replaced with Growth media which contains 800microg/mL Geneticin (Invitrogen, #10131) and 300microg/mL Hygromycin B (Invitrogen, #10687) in addition to described above. For the assay, the cells were harvested at ~80% confluent stage with Cell Dissociation buffer (Gibco, #13151), and seeded at 2,500 cells/ 3microL/well in assay media (PathHunter(R) Cell Plating Reagent, DiscoverX, #93-0563R1B) using MultiDrop Combi dispenser (Thermo Scientific, Logan, UT) onto white solid bottom tissue culture-treated 1536-well plates (Greiner # 789173-F) and allowed to attach overnight at 37 degrees C, 95% humidity, 5% CO2, . Next, 23nL/well of compound solutions in DMSO were added with a Pin Tool (Kalypsis, San Diego, CA) to the assay plates. As the basal control (EC0), 23 nL/well of DMSO was used on each plate. The cells were incubated in the presence of compounds or DMSO for 90 minutes at 37 degrees C, 5% CO2. Subsequently, 1.5microL/well of PathHunter(R) Detection Reagent prepared per the manufacturer's instructions was added to the assay plates with BioRAPTR FRDtrade mark dispenser (Beckman Coulter, San Francisco, CA) and incubated for 1 hour at ambient temperature prior to the measurement of the luminescent signal on ViewLux(R) uHTS Microplate Imager (Perkin Elmer, Waltham, MA)."}
{"smiles": "O=S(=O)(O)C(F)(F)C(F)(F)C(F)(F)C(F)(F)F", "activation": "94.8% (active)"}
{"smiles": "CC[N+]1(CCOC(=O)C(O)(c2ccccc2)c2ccccc2)CCCCC1", "activation": "-7.19%"}
{"smiles": "c1ccc2c(c1)[I+]c1ccccc1-2", "activation": "85.7% (active)"}
{"smiles": "CC1=C(C(=O)O)N2C(=O)[C@@H](N)[C@H]2SC1", "activation": "-12.7%"}
{"smiles": "CC1N=C(N)OC1c1ccccc1", "note": "(stereo not given)", "activation": "-12.2%"}
{"smiles": "Nc1ccc([N+](=O)[O-])cc1", "activation": "-34.8%"}
{"smiles": "NCCc1ccc(S(=O)(=O)F)cc1", "activation": "14.4%"}
{"smiles": "C=CCN1CCC23c4c5ccc(O)c4O[C@H]2C(=O)CC[C@@]3(O)C1C5", "note": "(stereo not given in full)", "activation": "-10.4%"}
{"smiles": "CCOC(=O)c1ncn2c1[C@@H]1CCCN1C(=O)c1cc(OC)ccc1-2", "activation": "-9.3%"}
{"smiles": "Cc1nnc(NC(=O)c2cccn(Cc3cccc(F)c3)c2=O)s1", "activation": "23.9%"}
